In general, inhibition refers to the relative decrease from the control value, in per cent.

Inhibition data for 61 molecules are collected here from PubChem BioAssay AID1566 (Sanford-Burnham Center for Chemical Genomics, 2009).

SMILES strings stand for the structures. Values joined by “and” are separate entries in the source; they are usually repeats but may differ in a detail not shown here. Identical values can stand only once. About 1,800 (0.62%) of roughly 290,000 compounds were called active. Cut-off read from the data, not from the text of the source: active = inhibition above about 50%; inactive = the rest. The full list was thinned out, with actives kept by preference.

This test can be described thus: NOD2 signaling inhibitors, cell-based, luminescence, uHTS, HEK293 (AID 1566). As to conditions: HEK293 NOD2/NF-kB luciferase reporter, at 4 µM, active compounds read high. A general note: A reporter such as luciferase makes a cellular process visible.
For `CCc1c(C)nc2c(Br)cccc2c1SCCC#N`, the inhibition was 10.1% (inactive). Regarding `CCOC(=O)Cc1nnc2c(Nc3ccc(C)cc3)nc3nonc3n12`, the inhibition is -2.9% (inactive). With `Cc1ncc(CO)c(/C=N/Nc2cccc(Cl)n2)c1O` the figure was -52.5% (inactive); with `Cc1ccccc1NS(=O)(=O)c1cc(OCC(N)=O)c(C)cc1Cl`, 0.2% (inactive). Turning to `COCC(C)n1c(C)cc(C(=O)COC(=O)CNC(=O)c2ccccc2)c1C` (stereo unspecified), the inhibition is 20.5% (inactive). For `CC1(C)CC(=O)C=C(C(=O)N2CCCC(C(=O)c3cccc(C(F)(F)F)c3)C2)O1` (stereo unspecified), the inhibition is 15.7% (inactive). With `CCOC(=O)C(=CNc1ccc(NC2=NCC(C)S2)cc1)C(=O)OCC` (stereo unspecified), the inhibition was 55.5% (active). For the molecule `Cc1cc(C)c2c(N)c(C(=O)Nc3nccs3)sc2n1`, the inhibition was -123% (inactive).

Take `O=C(COC(=O)C12CC3CC(CC(C3)C1)C2)Nc1nccs1`: the inhibition is 33.4% (inactive). Take `CSc1nc(N)c2c(C)c(C)sc2n1`: the inhibition was -1.2% (inactive). With `O=C(CSc1nc2ccccc2s1)N/N=C/c1ccccc1C(=O)O` the figure was 56.5% (active); with `CC1=C([N+](=O)[O-])C(c2ccccc2Cl)NC(=O)N1C` (stereo unspecified), 14.3% (inactive); with `O=C(c1ccccc1)N1CCN(CCc2ccccn2)CC1`, -11.9% (inactive). On to `COc1ccc(N2C(=O)C3C4C=CC(c5ccccc5)(C3C2=O)C2C(=O)N(c3ccc(OC)cc3)C(=O)C42)cc1` (stereo unspecified), for which the inhibition was 8% (inactive). With `Fc1ccc2c(Cl)c(-c3nnc(-c4cccs4)o3)sc2c1` the figure was -112% (inactive); with `CCOc1ccccc1C(=O)NC(C(=O)NCc1ccccc1OC)C(C)C` (stereo unspecified), 2.5% (inactive). On to `C=CCN(c1ccc(C(=O)Nc2ccc(NC(C)=O)cc2)cc1)S(C)(=O)=O`, for which the inhibition was 15.2% (inactive). In the case of `Cc1ccc2nc(NC(=O)COC(=O)c3ccccn3)sc2c1`, the inhibition was -25.5% (inactive). Consider `Cc1cc(C)c2c(N)c(C(=O)NN)sc2n1`, for which the inhibition is 0.7% (inactive).

As for `CC(C)=CCOc1ccc2c(C)c(CC(=O)N3C[C@H]4C[C@@H](C3)c3cccc(=O)n3C4)c(=O)oc2c1C`, the inhibition was 15.8% (inactive). With `COCCn1c(C)cc(C2=NNC(=NC3CC3)SC2)c1C` the figure was 94% (active); with `COc1ccc(N(C)C(=O)c2cnc(N3CCN(c4ncccn4)CC3)c3ccccc23)cc1`, 14.7% (inactive); with `Cc1cc(C(=O)CSc2nncn2C)c(C)n1-c1ccccc1`, -52.4% (inactive).

`Cc1ccccc1C(=O)N1CCN(c2ccc(NC(=O)c3ccc4c(c3)OCO4)cc2)CC1`: the inhibition was -42.4% (inactive). With `c1ccc(CCNc2ncnc3ccccc23)cc1`, the inhibition was 28.7% (inactive).

Consider `Cc1ccc(C#N)c(SCc2nnc(-c3ccc(Cl)cc3)o2)n1`, for which the inhibition is 67.8% (active). On to `Cn1c(=O)c2c(nc(CN3CCN(c4ccccc4F)CC3)n2CCN2CCOCC2)n(C)c1=O`, for which the inhibition is 9% (inactive). With `O=S(=O)(c1ccccc1)N1CCC(O)(CSc2ccc(Cl)cc2)CC1`, the inhibition was 56.9% (active).

Take `CCS(=O)(=O)C1=NN2C(=N)/C(=C\c3ccc(OS(=O)(=O)c4ccccc4)c(OC)c3)C(=O)N=C2S1`: the inhibition is 12.5% (inactive). In the case of `COCCNC(=S)N1CCN(c2nc(-c3ccc(Cl)cc3)cs2)CC1`, the inhibition was 35.9% (inactive).

Regarding `CCC(CC)N1CCN(S(=O)(=O)c2ccc(OC)cc2)CC1`, the inhibition is -0.3% (inactive). The figure for `O=c1oc2ccccc2cc1-c1cn(-c2ccccc2)c(=S)[nH]1` is 80.6% (active); for `Cc1cc(C2=NNC(=NCCc3ccccc3)SC2)c(C)n1CC1CCCO1` (stereo unspecified) it is -32.5% (inactive); for `C=CCn1c(-c2cccn(Cc3cccc(Cl)c3)c2=O)n[nH]c1=S` it is 12.9% (inactive). Consider `O=C(CCl)N(c1ccccc1)C1CCS(=O)(=O)C1` (stereo unspecified), for which the inhibition is 1.5% (inactive). The figure for `Nc1ccc(-c2nc3c(Cl)cc(N)cc3[nH]2)cc1` is 55.1% (active). With `COc1ccc(OC)c(Cc2nnc(CCC(=O)NCc3nc4ccccc4s3)o2)c1` the figure was 5.2% (inactive); with `CCCn1cnnc1CNC(=O)C1CCC(=O)N(CCc2ccc(OC)cc2)C1` (stereo unspecified), -2.5% (inactive). For `N#CC(c1nc2ccccc2nc1N1CCCC1)S(=O)(=O)c1ccccc1` (stereo unspecified), the inhibition is -3.3% (inactive). With `Cc1ccc(NC(=O)N2CCCC2C(=O)Nc2ccc3c(c2)OCCO3)cc1` (stereo unspecified), the inhibition was -15.1% (inactive). With `Cc1c(CC(=O)N[C@@H](CCCNC(N)=O)C(=O)O)c(=O)oc2cc3oc4c(c3cc12)CCCC4` the figure was 14.7% (inactive).

For `COC(=O)c1c(-c2ccccc2)csc1NC(=O)CSc1ncnc2sc(C)c(C)c12`, the inhibition was 34.6% (inactive). As for `Cc1nc(N/N=C/c2ccccn2)sc1C`, the inhibition was 56.9% (active). As for `COc1ccc(C(=O)Nc2ccc(NC(=O)c3cnccn3)cn2)cc1`, the inhibition was -1.7% (inactive). With `CCN(CC)CCNC(=O)c1ccc(NC(=O)Nc2cccc3ccccc23)cc1` the figure was -10.7% (inactive); with `COc1cc(/C=N/N2CCN(Cc3ccc(C)cc3)CC2)cc(OC)c1O`, 2.5% (inactive); with `O=C(Nc1cccc2ccccc12)C1CCN(C(=O)NCc2ccccc2)CC1`, -12.5% (inactive). The figure for `CCOC(=O)c1ccc(CC(=O)c2ccc(O)cc2O)o1` is 67.3% (active); for `N#Cc1cc(-c2ccccc2)nc(Oc2ccccc2)n1` it is 10.8% (inactive). With `CC1(C)CC(N2CCCC2)=CC(=[N+]2CCCCC2)C1` the figure was 33.8% (inactive). For `Nc1ccc(S(=O)(=O)O)cn1`, the inhibition is 7.7% (inactive) and 2.4% (inactive). With `Cc1ccc(S(=O)(=O)NCCNC(=O)c2ccccc2)cc1` the figure was -8% (inactive); with `Cc1nc2sccn2c(=O)c1S(=O)(=O)Nc1ccc(N2CCOCC2)c(Cl)c1`, 33.7% (inactive); with `CN=c1scc(-c2cccs2)n1/N=C/c1ccccc1O`, 88.7% (active). The figure for `CCc1cccc(C)c1NC(=O)c1ccoc1C` is 4.5% (inactive). On to `c1ccc(COCCC2CO2)cc1` (stereo unspecified), for which the inhibition was -8.4% (inactive).

Regarding `CCN1C(=C2C(=O)c3ccccc3C2=O)C=Cc2ccccc21`, the inhibition was 2.2% (inactive). The figure for `O=C(CSc1ccc(Cl)cc1)N/N=C/c1ccc([N+](=O)[O-])o1` is 69.6% (active); for `Cc1ccc[n+](C(C)C(=O)c2ccc(-c3ccccc3)cc2)c1` (stereo unspecified) it is 23.2% (inactive); for `Clc1ccc(-n2ncc3c(N4CCCC4)ncnc32)cc1` it is 17.1% (inactive).

In the case of `COc1ccccc1OCCCOc1ccc(/C=C2\SC(=O)NC2=O)cc1OC`, the inhibition is 32% (inactive).
